Measured values: the supplement of paper PMC10849652
About 7,900 targets were measured; listed, in parts, are those with a hit and a random draw of the rest. About 0.6% of all pairs of compound and target were hits. Unmarked numbers belong to inactive results.

Experiments:
Test in all cases: log2 fold change, soluble protein after heating vs DMSO (PISA); higher = thermal stabilisation; K562 cells, 10 uM, 30 min; active = over 0.2 and 3.5 SD of the protein, either way, in both replicates (recomputed)
[1] = compound: CC1=C(C=C(C=C1)NC(=O)C2=CC(=CC=C2)C(C)(C)C#N)NC3=CC4=C(C=C3)N=CN(C4=O)C
Outline: (§1)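 K562 cells (2×10^6 cells/mL) were treated with 10 μM compound for 30 min, and aliquots were heated for 3 min over 48°C-58°C. Pooled aliquots were extracted in PBS with 0.5% NP-40 at 4°C, and the supernatant after 21,000xg for 90 min was measured by TMTpro 16plex LC-MS/MS with channel sums equalised. Reported thermal stability, relative to control samples and from duplicates, is a log2 fold change.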

[2] = compound: CC1=C(C=C(C=C1)NC(=O)C2=CC(=CC=C2)N(C)C)NC(=O)C3=CC=C(C=C3)O
Outline: as §1

[3] = compound: CC1=CC=C(C=C1)SC2=C3C=C(SC3=CN=C2)C(=O)N
Outline: as §1

[4] = compound: CC1=NC(=CC=C1)C2=C(N=C(N2)C(C)(C)C)C3=CC4=NC=CN=C4C=C3
Outline: as §1

Nexturastat A = compound: CCCCN(Cc1ccc(C(=O)NO)cc1)C(=O)Nc1ccccc1 [Nexturastat A]
Outline: as §1

vemurafenib = compound: CCCS(=O)(=O)Nc1ccc(F)c(C(=O)c2c[nH]c3ncc(-c4ccc(Cl)cc4)cc23)c1F [vemurafenib]
Outline: as §1

[5] = compound: CCCS(=O)(=O)Nc1ccc(F)c(C(=O)c2c[nH]c3ncc(Cl)cc23)c1F
Outline: as §1

[6] = compound: CCCc1cc(C)[nH]c(=O)c1CNC(=O)c1cc(-c2ccnc(N3CCN(C)CC3)c2)cc2c1cnn2C(C)C
Outline: as §1

givinostat = compound: CCN(CC)Cc1ccc2cc(COC(=O)Nc3ccc(C(=O)NO)cc3)ccc2c1 [givinostat]
Outline: as §1

barasertib = compound: CCN(CCCOc1ccc2c(Nc3cc(CC(=O)Nc4cccc(F)c4)[nH]n3)ncnc2c1)CCOP(=O)(O)O [barasertib]
Outline: as §1

[7] = compound: CC[C@@H]1C(=O)N(C)c2cnc(Nc3ccc(C(=O)NC4CCN(C)CC4)cc3OC)nc2N1C1CCCC1
Outline: as §1

volasertib = compound: CC[C@@H]1C(=O)N(C)c2cnc(Nc3ccc(C(=O)N[C@H]4CC[C@H](N5CCN(CC6CC6)CC5)CC4)cc3OC)nc2N1C(C)C [volasertib]
Outline: as §1

[8] = compound: CC[C@H](C)N1C=C(C2=C(C=C(C=C21)C3=CN=C(C=C3)N4CCNCC4)C(=O)NCC5=C(C=C(NC5=O)C)C)C
Outline: as §1

epoxomicin = compound: CC[C@H](C)[C@@H](C(=O)N[C@@H]([C@@H](C)O)C(=O)N[C@@H](CC(C)C)C(=O)[C@]1(CO1)C)NC(=O)[C@H]([C@@H](C)CC)N(C)C(=O)C [epoxomicin]
Outline: as §1

[9] = compound: CCn1c(C(=O)N(C2CC2)C2CC2)cc2c3c(ncn3C)c(Nc3cc(C)n(C)n3)nc21
Outline: as §1

[10] = compound: CN(C)CC(=O)Nc1ccc2[nH]c(=O)c3ccccc3c2c1
Outline: as §1

rosiglitazone = compound: CN(CCOC1=CC=C(C=C1)C[C@H]2C(=O)NC(=O)S2)C3=CC=CC=N3 (racemic) [rosiglitazone]
Outline: as §1

[11] = compound: CCn1cc(-c2ccnc3[nH]c(-c4cccc(CN(C)C)c4)cc23)c(-c2ccc(NC(=O)N(C)C)cc2)n1
Outline: as §1

[12] = compound: CN1CCC(CNc2ccc3ncc(-c4cccc(OC(F)(F)F)c4)n3n2)CC1
Outline: as §1

[13] = compound: CN1C2=C(C3=C1C(=O)N(N=C3)CC4=CC(=CC=C4)N)SC(=C2)S(=O)C
Outline: as §1

Chain of UniProt Q9NUM4 (Q9NUM4 whole entry, looked up): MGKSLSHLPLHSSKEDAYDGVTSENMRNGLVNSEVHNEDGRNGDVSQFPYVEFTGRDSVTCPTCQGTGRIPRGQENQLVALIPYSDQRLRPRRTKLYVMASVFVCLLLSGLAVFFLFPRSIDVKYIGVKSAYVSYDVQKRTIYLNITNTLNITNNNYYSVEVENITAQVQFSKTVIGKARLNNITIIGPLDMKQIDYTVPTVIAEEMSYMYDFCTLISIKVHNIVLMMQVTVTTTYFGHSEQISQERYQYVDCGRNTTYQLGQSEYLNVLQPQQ
Chain of UniProt P61960 (P61960 whole entry, looked up): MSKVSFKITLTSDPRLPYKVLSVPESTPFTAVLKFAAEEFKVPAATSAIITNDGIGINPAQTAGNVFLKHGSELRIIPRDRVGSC
Chain of UniProt Q9HCS7 (Q9HCS7 whole entry, looked up): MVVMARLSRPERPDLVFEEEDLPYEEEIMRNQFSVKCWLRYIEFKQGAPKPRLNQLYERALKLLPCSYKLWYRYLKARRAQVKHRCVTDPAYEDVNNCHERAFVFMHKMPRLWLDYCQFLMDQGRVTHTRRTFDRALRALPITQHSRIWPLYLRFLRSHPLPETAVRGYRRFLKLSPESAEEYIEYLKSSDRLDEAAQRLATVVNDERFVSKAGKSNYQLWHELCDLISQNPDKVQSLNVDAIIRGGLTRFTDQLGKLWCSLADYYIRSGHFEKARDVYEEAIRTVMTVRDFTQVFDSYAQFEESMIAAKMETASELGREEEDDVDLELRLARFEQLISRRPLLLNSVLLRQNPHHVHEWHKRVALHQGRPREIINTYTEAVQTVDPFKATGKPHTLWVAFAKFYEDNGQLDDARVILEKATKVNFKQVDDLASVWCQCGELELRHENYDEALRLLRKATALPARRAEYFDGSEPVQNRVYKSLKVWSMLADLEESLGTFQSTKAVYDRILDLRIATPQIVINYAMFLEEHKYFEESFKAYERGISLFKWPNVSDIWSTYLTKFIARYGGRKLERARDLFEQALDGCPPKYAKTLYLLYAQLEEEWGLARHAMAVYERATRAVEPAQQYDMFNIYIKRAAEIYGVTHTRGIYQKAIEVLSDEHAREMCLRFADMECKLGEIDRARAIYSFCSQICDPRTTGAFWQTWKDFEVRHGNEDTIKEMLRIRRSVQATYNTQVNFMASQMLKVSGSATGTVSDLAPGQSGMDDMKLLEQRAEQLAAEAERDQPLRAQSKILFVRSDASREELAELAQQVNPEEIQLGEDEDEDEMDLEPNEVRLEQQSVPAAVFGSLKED
Chain of UniProt Q13263 (Q13263 whole entry, looked up): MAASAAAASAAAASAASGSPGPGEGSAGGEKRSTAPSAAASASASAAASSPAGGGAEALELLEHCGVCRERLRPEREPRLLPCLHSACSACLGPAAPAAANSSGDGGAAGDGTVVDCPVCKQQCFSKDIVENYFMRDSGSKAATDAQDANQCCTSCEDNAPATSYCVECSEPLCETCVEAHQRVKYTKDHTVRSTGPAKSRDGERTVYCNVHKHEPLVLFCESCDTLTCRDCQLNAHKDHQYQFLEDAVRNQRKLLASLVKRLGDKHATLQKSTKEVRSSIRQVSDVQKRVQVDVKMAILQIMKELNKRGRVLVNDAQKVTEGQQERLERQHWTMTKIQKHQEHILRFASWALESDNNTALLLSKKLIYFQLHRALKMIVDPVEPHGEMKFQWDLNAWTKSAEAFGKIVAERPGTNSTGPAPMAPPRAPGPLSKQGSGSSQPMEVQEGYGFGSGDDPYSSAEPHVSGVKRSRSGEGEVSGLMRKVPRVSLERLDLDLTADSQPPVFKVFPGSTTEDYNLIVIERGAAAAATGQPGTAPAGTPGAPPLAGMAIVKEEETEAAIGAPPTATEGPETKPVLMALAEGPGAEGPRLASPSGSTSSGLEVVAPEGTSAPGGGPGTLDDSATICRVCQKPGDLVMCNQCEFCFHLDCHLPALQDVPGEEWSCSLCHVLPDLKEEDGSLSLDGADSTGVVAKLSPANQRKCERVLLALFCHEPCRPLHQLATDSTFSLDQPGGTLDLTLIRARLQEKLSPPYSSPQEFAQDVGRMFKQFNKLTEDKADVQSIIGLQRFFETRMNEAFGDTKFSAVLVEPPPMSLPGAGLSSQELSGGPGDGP
Chain of UniProt Q9C037 (Q9C037 whole entry, looked up): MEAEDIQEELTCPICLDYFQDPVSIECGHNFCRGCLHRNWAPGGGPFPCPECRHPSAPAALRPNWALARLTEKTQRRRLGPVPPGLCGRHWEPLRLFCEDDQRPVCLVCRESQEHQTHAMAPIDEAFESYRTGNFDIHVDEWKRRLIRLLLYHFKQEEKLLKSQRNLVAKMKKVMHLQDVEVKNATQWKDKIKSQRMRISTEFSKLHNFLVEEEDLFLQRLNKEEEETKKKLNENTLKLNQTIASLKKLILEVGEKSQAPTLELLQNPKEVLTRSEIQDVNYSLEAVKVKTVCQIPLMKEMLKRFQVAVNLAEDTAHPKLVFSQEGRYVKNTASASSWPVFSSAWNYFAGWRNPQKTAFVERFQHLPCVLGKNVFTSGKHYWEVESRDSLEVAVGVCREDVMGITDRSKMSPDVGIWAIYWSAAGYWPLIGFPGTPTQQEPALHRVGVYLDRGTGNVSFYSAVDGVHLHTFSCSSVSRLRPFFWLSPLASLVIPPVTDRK
Chain of UniProt Q9BZM6 (Q9BZM6 whole entry, looked up): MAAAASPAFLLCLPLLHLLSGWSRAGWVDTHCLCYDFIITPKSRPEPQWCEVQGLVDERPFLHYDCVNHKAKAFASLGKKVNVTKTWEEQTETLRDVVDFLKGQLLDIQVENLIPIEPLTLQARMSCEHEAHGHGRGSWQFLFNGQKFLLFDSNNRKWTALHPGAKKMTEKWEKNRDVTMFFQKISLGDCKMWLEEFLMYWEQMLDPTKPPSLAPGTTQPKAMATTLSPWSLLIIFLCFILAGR
Chain of UniProt Q9Y5K5 (Q9Y5K5 whole entry, looked up): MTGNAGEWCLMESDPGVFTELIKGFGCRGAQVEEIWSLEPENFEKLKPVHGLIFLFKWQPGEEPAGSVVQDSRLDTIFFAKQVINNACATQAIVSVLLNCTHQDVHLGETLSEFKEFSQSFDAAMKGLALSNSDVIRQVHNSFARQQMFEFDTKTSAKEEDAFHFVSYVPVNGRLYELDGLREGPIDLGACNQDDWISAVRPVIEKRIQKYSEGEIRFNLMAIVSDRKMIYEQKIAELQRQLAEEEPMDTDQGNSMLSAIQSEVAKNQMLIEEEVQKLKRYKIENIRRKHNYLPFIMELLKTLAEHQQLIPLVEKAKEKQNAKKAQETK
Chain of UniProt Q9BQB6 (Q9BQB6 whole entry, looked up): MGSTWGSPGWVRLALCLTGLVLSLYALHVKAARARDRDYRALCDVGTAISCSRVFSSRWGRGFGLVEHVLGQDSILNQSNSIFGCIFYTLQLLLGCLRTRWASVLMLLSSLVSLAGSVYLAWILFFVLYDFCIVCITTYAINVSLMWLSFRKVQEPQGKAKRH
Chain of UniProt Q96ET8 (Q96ET8 whole entry, looked up): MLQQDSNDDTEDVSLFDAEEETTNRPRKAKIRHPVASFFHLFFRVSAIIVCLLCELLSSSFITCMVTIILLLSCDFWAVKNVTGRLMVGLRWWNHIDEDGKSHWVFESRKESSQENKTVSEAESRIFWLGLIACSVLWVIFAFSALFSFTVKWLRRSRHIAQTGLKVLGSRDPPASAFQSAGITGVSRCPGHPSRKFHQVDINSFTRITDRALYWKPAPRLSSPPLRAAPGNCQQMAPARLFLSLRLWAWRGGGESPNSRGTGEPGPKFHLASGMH
Chain of UniProt Q8IWA0 (Q8IWA0 whole entry, looked up): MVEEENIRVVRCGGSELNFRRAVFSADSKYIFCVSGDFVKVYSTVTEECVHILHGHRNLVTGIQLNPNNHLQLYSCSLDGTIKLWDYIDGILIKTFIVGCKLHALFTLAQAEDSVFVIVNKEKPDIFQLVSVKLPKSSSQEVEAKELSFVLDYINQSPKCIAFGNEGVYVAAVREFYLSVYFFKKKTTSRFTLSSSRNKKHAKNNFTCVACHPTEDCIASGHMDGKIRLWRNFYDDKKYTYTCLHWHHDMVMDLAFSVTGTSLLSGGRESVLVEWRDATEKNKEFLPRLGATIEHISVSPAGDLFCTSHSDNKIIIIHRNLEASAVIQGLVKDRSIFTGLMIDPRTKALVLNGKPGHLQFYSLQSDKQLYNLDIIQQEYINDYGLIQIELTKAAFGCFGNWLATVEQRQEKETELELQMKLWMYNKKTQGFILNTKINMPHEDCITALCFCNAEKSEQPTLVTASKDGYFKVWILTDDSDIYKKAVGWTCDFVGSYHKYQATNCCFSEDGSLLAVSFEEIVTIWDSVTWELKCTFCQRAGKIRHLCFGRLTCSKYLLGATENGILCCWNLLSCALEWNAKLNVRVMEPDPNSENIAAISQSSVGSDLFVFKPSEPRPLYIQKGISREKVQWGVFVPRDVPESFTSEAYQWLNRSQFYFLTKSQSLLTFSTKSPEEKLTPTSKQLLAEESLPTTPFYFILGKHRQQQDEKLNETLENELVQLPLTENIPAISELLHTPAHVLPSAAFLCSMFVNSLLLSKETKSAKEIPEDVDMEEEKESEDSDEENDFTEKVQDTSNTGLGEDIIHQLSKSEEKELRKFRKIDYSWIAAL
Chain of UniProt Q7Z7N9 (Q7Z7N9 whole entry, looked up): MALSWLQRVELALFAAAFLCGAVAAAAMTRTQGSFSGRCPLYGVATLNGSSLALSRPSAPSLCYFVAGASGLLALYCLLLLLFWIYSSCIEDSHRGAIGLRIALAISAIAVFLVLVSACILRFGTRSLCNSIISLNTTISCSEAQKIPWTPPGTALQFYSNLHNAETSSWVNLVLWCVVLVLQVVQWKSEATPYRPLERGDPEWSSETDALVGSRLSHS
Chain of UniProt A6NIH7 (A6NIH7 whole entry, looked up): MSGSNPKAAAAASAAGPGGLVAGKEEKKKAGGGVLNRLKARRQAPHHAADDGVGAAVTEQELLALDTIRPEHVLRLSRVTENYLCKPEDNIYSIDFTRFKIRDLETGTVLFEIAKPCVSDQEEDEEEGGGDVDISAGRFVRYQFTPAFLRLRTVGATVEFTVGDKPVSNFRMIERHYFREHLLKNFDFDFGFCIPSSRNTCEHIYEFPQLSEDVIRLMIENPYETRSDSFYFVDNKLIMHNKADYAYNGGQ

Target | log2 fold change [1] | log2 fold change [2] | log2 fold change [3] | log2 fold change [4] | log2 fold change (Nexturastat A) | log2 fold change (vemurafenib) | log2 fold change [5] | log2 fold change [6] | log2 fold change (givinostat) | log2 fold change (barasertib) | log2 fold change [7] | log2 fold change (volasertib) | log2 fold change [8] | log2 fold change (epoxomicin) | log2 fold change [9] | log2 fold change [10] | log2 fold change (rosiglitazone) | log2 fold change [11] | log2 fold change [12] | log2 fold change [13]
UCHL5 isoform 3 (UniProt Q9Y5K5) | -0.09 | -0.145 | 0.048 | -0.213 | 0.07 | -0.02 | 0.243 | 0.047 | 0.056 | 0.048 | -0.008 | -0.617 (active) | 0.126 | 0.293 | 0.107 | 0.074 | 0.062 |  |  | 
TSC2 (UniProt P49815) | -0.09 | 0.004 | -0.076 | -0.139 | 0.173 |  | 0.098 | -0.036 | -0.043 | -0.015 | -0.062 | -0.23 |  | -0.01 | -0.295 |  | -0.052 | 0.016 | -0.041 | 
VKORC1 (UniProt Q9BQB6) | 0.064 | -0.04 | 0.001 | -0.325 (active) |  | -0.023 | 0.117 | -0.017 | -0.006 | 0.048 | -0.006 | -0.079 | -0.088 |  | -0.078 | 0.072 | 0.033 | 0.008 | -0.09 | 0.03
TRIM44 (UniProt Q96DX7) | 0.059 | -0.055 | 0.06 | 0.015 |  | -0.005 | 0.042 | 0 | -0.026 | -0.035 | 0.003 | -0.028 | -0.024 |  | 0.014 | -0.004 | 0.035 | 0.005 | 0.041 | -0.069
TRIM4 (UniProt Q9C037) | -0.031 | 0.023 | -0.029 | -0.076 | 0.1 | -0.297 | -0.041 | 0.046 | -0.086 | 0.011 | 0.01 | -0.042 | 0.178 | 0.111 | 0.063 | 0.03 | 0.021 | -0.069 | 0.294 | 
UNC119B (UniProt A6NIH7) | 0.293 | -0.057 | 0.241 | -0.017 |  | 0.023 | -0.047 | -0.108 | 0.12 | -0.029 | -0.168 | 0.066 | -0.224 |  | -0.134 | -0.023 | 0.001 | -0.104 | 0.047 | 0.004
TRMT10C (UniProt Q7L0Y3) | 0.013 | -0.051 | 0.017 | 0.007 | -0.095 | 0.015 | 0.042 | -0.013 | -0.022 | 0.041 | -0.161 | -0.416 (active) | 0.07 | 0.046 | -0.064 | 0.018 | 0.021 | -0.057 | 0.003 | 0.008
TRABD (UniProt Q9H4I3) | 0.014 | -0.017 | -0.005 | -0.133 | -0.03 | 0.125 | -0.06 | 0.147 | -0.041 | 0.031 | 0.245 | 0.215 | 0 | -0.004 | 0.128 | 0.029 | 0.001 | -0.108 | 0.228 | 
TMEM179B (UniProt Q7Z7N9) | -0.233 | -0.003 | 0.011 | 0.027 | 0.378 |  | 0.053 | -0.021 | -0.118 | 0.045 | 0.05 | 0.052 | 0.029 | -0.44 (active) | 0.026 |  | -0.027 | 0.039 | -0.128 | 
ULBP1 (UniProt Q9BZM6) | -0.088 | 0.023 | -0.014 |  | 0.428 (active) | 0.051 | 0.053 | 0 | 0.028 |  |  | -0.178 |  | 0.152 | -0.013 | -0.019 |  |  |  | 0.007
UFM1 (UniProt P61960) | 0.031 | -0.046 | 0.06 | 0.183 | -0.04 | 0.07 | 0.041 | -0.083 | 0.087 | -0.014 | 0.025 | -0.13 | -0.092 | 0.023 | -0.026 | 0.043 | 0.029 |  |  | -0.062
TRIM28 (UniProt Q13263) | 0.013 | -0.049 | 0.013 | 0.041 | -0.059 | 0.078 | 0.075 | 0.012 | 0.039 | 0.04 | -0.097 | -0.222 (active) | 0.052 | 0.077 | -0.004 | 0.047 | 0.029 | 0 | -0.033 | -0.033
TMEM106B (UniProt Q9NUM4) | -0.029 |  | 0.161 | 0.019 | -0.11 | -0.163 | -0.081 | -0.023 | 0.052 | -0.039 | 0.025 | -0.032 | -0.05 | -0.11 | -0.026 | -0.05 | 0.022 | -0.007 | -0.13 | 0.012
VDAC1 (UniProt C9JI87) | -0.03 | -0.003 | -0.034 |  | -0.093 |  | -0.134 | -0.053 | -0.052 | 0.071 | 0.097 | 0.08 | -0.334 | -0.007 | 0 |  |  |  |  | 0.21
U2AF1L5 (UniProt P0DN76) |  |  |  | -0.036 |  | 0.019 |  | 0.06 | 0.563 | -0.127 | -0.289 |  | 0.045 |  | -0.303 | 0.138 | 0.04 |  |  | 0.112
WDR46, A0A0G2JJL1 | -0.161 |  | -0.229 | -0.254 | 0.194 | -0.09 | 0.078 | 0.19 | 0.15 | -0.248 | 0.388 | 0.37 | -0.068 | -0.451 | -0.108 | -0.183 | -0.177 |  |  | 0.215
USP48 (UniProt Q86UV5) | -0.096 |  |  |  |  |  |  | -0.232 | 0.237 | 0.252 | -0.159 |  | 0.059 |  | -0.045 |  | 0.101 |  |  | 
WARS1 (UniProt G3V277) | 0.02 |  |  | -0.043 |  | -0.587 (active) |  | -0.338 | 0.141 | 0.073 |  |  | -0.041 |  | -0.084 | -0.163 | 0.078 | 0.098 | -0.12 | 
WDR75 (UniProt Q8IWA0) |  | 0.007 | 0.043 | -0.053 | 0.395 | -0.126 | -0.069 | 0.107 |  | 0.025 |  | -0.153 | -0.041 | -0.156 |  | -0.073 | -0.061 |  |  | 0.166
XAB2 (UniProt Q9HCS7) |  | -0.027 |  | -0.034 | 0.469 |  |  | 0.168 |  |  |  |  |  | 0.019 |  |  |  |  |  | 0.026
TVP23C (UniProt Q96ET8) |  |  | 0.024 |  |  | -0.022 | -0.178 | -0.118 | 0.043 |  | 0.097 | 0.068 |  |  | 0.039 | -0.025 |  | -0.019 | -0.033 | 0
